# Experiments:
# [1] = biological target: RAC-alpha serine/threonine-protein kinase (Homo sapiens) (UniProt P31749); conditions: at 0.1 µM
# [2] = biological target: RAC-alpha serine/threonine-protein kinase (Homo sapiens) (UniProt P31749); conditions: at 1 µM
# [3] = biological target: RAC-beta serine/threonine-protein kinase (Homo sapiens) (UniProt P31751); conditions: at 0.1 µM
# [4] = biological target: RAC-beta serine/threonine-protein kinase (Homo sapiens) (UniProt P31751); conditions: at 1 µM
# [5] = biological target: RAC-gamma serine/threonine-protein kinase (Homo sapiens) (UniProt Q9Y243); conditions: at 0.1 µM
# [6] = biological target: RAC-gamma serine/threonine-protein kinase (Homo sapiens) (UniProt Q9Y243); conditions: at 1 µM
# [7] = biological target: G protein-coupled receptor kinase 6 (Homo sapiens) (UniProt P43250); conditions: at 0.1 µM
# [8] = biological target: G protein-coupled receptor kinase 6 (Homo sapiens) (UniProt P43250); conditions: at 1 µM
# [9] = biological target: Rhodopsin kinase GRK7 (Homo sapiens) (UniProt Q8WTQ7); conditions: at 0.1 µM
# [10] = biological target: Rhodopsin kinase GRK7 (Homo sapiens) (UniProt Q8WTQ7); conditions: at 1 µM
# [11] = biological target: Serine/threonine-protein kinase MRCK alpha (Homo sapiens) (UniProt Q5VT25); conditions: at 0.1 µM
# Chain of Serine/threonine-protein kinase MRCK alpha (Homo sapiens) (Q5VT25 whole entry): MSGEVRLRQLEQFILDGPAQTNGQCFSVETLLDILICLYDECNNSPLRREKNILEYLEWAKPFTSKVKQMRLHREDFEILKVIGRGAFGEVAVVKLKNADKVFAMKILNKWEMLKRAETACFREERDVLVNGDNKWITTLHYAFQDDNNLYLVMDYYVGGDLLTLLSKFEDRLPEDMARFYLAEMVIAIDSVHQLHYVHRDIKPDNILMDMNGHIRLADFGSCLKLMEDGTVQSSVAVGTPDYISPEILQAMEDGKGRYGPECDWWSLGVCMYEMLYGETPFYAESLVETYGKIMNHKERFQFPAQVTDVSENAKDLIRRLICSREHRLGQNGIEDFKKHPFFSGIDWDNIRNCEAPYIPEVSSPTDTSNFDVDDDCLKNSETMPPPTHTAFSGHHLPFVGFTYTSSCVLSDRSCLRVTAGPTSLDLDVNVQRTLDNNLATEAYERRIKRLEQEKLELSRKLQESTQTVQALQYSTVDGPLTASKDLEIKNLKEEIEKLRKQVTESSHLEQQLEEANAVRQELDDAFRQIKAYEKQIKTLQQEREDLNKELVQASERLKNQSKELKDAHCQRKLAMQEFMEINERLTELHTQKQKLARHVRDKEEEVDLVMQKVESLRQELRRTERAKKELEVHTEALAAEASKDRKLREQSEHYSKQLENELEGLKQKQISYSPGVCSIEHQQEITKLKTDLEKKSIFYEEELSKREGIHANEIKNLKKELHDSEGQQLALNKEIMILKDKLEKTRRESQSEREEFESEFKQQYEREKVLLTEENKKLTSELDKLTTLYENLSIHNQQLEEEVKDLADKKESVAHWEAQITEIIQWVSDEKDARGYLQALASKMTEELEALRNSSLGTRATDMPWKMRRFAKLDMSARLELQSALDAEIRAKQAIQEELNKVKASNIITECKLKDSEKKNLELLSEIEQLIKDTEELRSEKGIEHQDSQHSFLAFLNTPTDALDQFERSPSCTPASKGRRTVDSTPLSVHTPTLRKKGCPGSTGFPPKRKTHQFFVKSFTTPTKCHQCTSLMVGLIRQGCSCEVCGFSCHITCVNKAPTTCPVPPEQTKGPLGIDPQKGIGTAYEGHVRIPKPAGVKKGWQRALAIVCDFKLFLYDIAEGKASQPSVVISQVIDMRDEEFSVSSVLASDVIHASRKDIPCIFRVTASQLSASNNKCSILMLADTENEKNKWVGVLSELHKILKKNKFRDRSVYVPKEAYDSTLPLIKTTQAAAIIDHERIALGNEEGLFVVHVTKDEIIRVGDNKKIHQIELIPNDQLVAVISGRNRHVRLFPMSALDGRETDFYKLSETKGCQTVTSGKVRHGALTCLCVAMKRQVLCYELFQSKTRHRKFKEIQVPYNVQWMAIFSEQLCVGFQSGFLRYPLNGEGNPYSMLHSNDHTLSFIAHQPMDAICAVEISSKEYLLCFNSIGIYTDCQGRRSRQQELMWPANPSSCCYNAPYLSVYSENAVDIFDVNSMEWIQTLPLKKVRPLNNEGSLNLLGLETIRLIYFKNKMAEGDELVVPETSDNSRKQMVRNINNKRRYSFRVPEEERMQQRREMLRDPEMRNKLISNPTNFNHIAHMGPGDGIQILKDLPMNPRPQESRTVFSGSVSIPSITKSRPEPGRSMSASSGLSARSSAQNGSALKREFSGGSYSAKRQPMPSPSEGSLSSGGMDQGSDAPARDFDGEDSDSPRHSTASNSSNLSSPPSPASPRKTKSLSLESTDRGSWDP
# [12] = biological target: Serine/threonine-protein kinase MRCK alpha (Homo sapiens) (UniProt Q5VT25); conditions: at 1 µM
# [13] = biological target: Serine/threonine-protein kinase MRCK beta (Homo sapiens) (UniProt Q9Y5S2); conditions: at 0.1 µM
# [14] = biological target: Serine/threonine-protein kinase MRCK beta (Homo sapiens) (UniProt Q9Y5S2); conditions: at 1 µM
# [15] = biological target: Ribosomal protein S6 kinase alpha-5 (Homo sapiens) (UniProt O75582); conditions: at 0.1 µM
# Chain of Ribosomal protein S6 kinase alpha-5 (Homo sapiens) (O75582 whole entry, looked up): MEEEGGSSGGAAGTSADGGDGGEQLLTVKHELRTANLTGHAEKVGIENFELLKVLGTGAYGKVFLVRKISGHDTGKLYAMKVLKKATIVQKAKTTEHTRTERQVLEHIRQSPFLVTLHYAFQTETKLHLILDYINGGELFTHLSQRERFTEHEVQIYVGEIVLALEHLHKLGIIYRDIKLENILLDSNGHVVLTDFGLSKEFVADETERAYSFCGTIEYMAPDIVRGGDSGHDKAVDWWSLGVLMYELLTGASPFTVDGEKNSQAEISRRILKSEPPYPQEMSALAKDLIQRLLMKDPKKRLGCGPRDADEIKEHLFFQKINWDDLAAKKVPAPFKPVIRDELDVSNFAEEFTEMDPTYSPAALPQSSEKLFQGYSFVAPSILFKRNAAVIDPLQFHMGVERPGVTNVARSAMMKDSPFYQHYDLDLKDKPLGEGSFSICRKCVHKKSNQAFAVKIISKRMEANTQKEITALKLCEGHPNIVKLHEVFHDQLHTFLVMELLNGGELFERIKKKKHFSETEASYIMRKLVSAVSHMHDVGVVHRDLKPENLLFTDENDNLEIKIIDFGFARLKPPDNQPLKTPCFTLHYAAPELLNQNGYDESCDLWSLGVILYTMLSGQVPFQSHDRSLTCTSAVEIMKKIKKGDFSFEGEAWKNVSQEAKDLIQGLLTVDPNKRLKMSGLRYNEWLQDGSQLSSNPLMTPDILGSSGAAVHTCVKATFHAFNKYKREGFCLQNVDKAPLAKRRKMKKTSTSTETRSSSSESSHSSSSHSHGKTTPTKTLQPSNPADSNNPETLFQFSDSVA
# [16] = biological target: Ribosomal protein S6 kinase alpha-5 (Homo sapiens) (UniProt O75582); conditions: at 1 µM
# [17] = biological target: Ribosomal protein S6 kinase alpha-4 (Homo sapiens) (UniProt O75676); conditions: at 0.1 µM
# [18] = biological target: Ribosomal protein S6 kinase alpha-4 (Homo sapiens) (UniProt O75676); conditions: at 1 µM
# [19] = biological target: Ribosomal protein S6 kinase beta-1 (Homo sapiens) (UniProt P23443); conditions: at 0.1 µM
# [20] = biological target: Ribosomal protein S6 kinase beta-1 (Homo sapiens) (UniProt P23443); conditions: at 1 µM
# [21] = biological target: 3-phosphoinositide-dependent protein kinase 1 (Homo sapiens) (UniProt O15530); conditions: at 0.1 µM;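 note: values are mean inhibition of PDK1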
# [22] = biological target: cAMP-dependent protein kinase catalytic subunit alpha (Homo sapiens) (UniProt P17612); conditions: at 0.1 µM
# [23] = biological target: cAMP-dependent protein kinase catalytic subunit alpha (Homo sapiens) (UniProt P17612); conditions: at 1 µM
# [24] = biological target: Protein kinase C alpha type (Homo sapiens) (UniProt P17252); conditions: at 0.1 µM
# [25] = biological target: Protein kinase C alpha type (Homo sapiens) (UniProt P17252); conditions: at 1 µM
# [26] = biological target: Protein kinase C beta type (Homo sapiens) (UniProt P05771); conditions: at 0.1 µM
# Chain of Protein kinase C beta type (Homo sapiens) (P05771 2-671 limits assumed): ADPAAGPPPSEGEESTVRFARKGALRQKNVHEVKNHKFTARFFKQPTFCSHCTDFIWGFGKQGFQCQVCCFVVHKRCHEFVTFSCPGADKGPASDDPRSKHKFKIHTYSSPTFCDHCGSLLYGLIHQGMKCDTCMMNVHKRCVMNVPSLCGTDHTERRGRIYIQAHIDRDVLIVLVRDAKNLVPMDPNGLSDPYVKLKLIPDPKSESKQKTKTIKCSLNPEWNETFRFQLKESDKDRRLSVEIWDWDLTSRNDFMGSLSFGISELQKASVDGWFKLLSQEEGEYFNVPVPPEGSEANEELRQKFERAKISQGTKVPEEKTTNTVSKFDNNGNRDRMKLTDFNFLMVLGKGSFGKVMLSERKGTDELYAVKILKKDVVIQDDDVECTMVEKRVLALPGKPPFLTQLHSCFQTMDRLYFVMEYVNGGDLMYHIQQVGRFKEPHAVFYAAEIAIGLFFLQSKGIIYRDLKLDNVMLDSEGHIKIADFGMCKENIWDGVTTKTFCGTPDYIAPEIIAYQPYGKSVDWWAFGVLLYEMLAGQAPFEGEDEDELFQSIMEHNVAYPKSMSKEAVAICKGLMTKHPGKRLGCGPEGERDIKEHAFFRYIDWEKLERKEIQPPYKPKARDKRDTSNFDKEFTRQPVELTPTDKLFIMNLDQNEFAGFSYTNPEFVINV
# [27] = biological target: Protein kinase C beta type (Homo sapiens) (UniProt P05771); conditions: at 1 µM
# [28] = biological target: Protein kinase C eta type (Homo sapiens) (UniProt P24723); conditions: at 0.1 µM
# [29] = biological target: Protein kinase C eta type (Homo sapiens) (UniProt P24723); conditions: at 1 µM
# [30] = biological target: Protein kinase C gamma type (Homo sapiens) (UniProt P05129); conditions: at 0.1 µM
# [31] = biological target: Protein kinase C gamma type (Homo sapiens) (UniProt P05129); conditions: at 1 µM
# [32] = biological target: Protein kinase C iota type (Homo sapiens) (UniProt P41743); conditions: at 0.1 µM
# [33] = biological target: Protein kinase C iota type (Homo sapiens) (UniProt P41743); conditions: at 1 µM
# [34] = biological target: Protein kinase C theta type (Homo sapiens) (UniProt Q04759); conditions: at 0.1 µM
# [35] = biological target: Protein kinase C theta type (Homo sapiens) (UniProt Q04759); conditions: at 1 µM
# [36] = biological target: Protein kinase C beta type (Homo sapiens) (UniProt P05771); conditions: at 0.1 µM; remark: listed apart in the source
# [37] = biological target: Protein kinase C beta type (Homo sapiens) (UniProt P05771); conditions: at 1 µM; remark: listed apart in the source
# [38] = biological target: Serine/threonine-protein kinase D1 (Homo sapiens) (UniProt Q15139); conditions: at 0.1 µM
# [39] = biological target: Serine/threonine-protein kinase D1 (Homo sapiens) (UniProt Q15139); conditions: at 1 µM
# [40] = biological target: Serine/threonine-protein kinase D2 (Homo sapiens) (UniProt Q9BZL6); conditions: at 0.1 µM
# [41] = biological target: Serine/threonine-protein kinase D2 (Homo sapiens) (UniProt Q9BZL6); conditions: at 1 µM
# [42] = biological target: Serine/threonine-protein kinase D3 (Homo sapiens) (UniProt O94806); conditions: at 0.1 µM
# [43] = biological target: Serine/threonine-protein kinase D3 (Homo sapiens) (UniProt O94806); conditions: at 1 µM
# [44] = biological target: cGMP-dependent protein kinase 1 (Homo sapiens) (UniProt Q13976); conditions: at 0.1 µM
# Chain of cGMP-dependent protein kinase 1 (Homo sapiens) (Q13976 whole entry): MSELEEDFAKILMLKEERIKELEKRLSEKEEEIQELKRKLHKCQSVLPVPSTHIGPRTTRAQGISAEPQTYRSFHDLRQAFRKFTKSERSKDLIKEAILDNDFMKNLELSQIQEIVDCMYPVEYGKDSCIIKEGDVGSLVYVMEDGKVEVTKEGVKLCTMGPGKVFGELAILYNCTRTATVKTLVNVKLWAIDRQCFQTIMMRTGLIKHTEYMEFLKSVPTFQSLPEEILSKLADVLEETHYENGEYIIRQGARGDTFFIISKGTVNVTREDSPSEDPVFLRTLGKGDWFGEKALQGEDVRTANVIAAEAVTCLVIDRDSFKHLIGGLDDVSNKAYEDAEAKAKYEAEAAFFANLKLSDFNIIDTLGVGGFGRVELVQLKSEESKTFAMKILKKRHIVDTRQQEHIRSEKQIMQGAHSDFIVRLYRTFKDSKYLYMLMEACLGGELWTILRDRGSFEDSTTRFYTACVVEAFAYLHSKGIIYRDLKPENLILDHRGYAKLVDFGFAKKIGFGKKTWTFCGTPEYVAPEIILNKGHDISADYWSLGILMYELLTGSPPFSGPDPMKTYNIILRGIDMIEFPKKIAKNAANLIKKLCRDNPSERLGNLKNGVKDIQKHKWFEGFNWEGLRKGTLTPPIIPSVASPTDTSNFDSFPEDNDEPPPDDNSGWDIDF
# [45] = biological target: cGMP-dependent protein kinase 1 (Homo sapiens) (UniProt Q13976); conditions: at 1 µM
# [46] = biological target: cGMP-dependent protein kinase 2 (Homo sapiens) (UniProt Q13237); conditions: at 0.1 µM
# [47] = biological target: cGMP-dependent protein kinase 2 (Homo sapiens) (UniProt Q13237); conditions: at 1 µM
# [48] = biological target: cAMP-dependent protein kinase catalytic subunit PRKX (Homo sapiens) (UniProt P51817); conditions: at 0.1 µM
# [49] = biological target: cAMP-dependent protein kinase catalytic subunit PRKX (Homo sapiens) (UniProt P51817); conditions: at 1 µM
# [50] = biological target: Rho-associated protein kinase 1 (Homo sapiens) (UniProt Q13464); conditions: at 0.1 µM
# [51] = biological target: Rho-associated protein kinase 1 (Homo sapiens) (UniProt Q13464); conditions: at 1 µM
# [52] = biological target: Rho-associated protein kinase 2 (Homo sapiens) (UniProt O75116); conditions: at 0.1 µM
# [53] = biological target: Rho-associated protein kinase 2 (Homo sapiens) (UniProt O75116); conditions: at 1 µM
# [54] = biological target: Ribosomal protein S6 kinase alpha-1 (Homo sapiens) (UniProt Q15418); conditions: at 0.1 µM
# [55] = biological target: Ribosomal protein S6 kinase alpha-1 (Homo sapiens) (UniProt Q15418); conditions: at 1 µM
# Chain of RAC-alpha serine/threonine-protein kinase (Homo sapiens) (P31749 whole entry): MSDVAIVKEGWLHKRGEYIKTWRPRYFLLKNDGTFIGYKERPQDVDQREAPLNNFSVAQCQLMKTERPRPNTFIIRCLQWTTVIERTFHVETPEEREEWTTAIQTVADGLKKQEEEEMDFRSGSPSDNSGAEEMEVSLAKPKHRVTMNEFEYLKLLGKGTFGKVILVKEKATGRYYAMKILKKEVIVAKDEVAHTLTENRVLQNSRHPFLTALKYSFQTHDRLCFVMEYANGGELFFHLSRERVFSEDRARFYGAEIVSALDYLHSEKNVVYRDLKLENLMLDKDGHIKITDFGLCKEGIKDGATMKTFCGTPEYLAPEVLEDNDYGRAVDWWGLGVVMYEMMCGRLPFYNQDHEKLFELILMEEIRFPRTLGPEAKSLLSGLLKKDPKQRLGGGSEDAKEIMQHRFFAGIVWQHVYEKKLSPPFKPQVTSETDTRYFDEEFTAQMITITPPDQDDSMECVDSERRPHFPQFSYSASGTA
smiles,measurement,setting,value
CNC(=O)Oc1cc(C)c(/C=C/c2cncc(C(=O)NC)c2)c(C)c1,inhibition,[1],1.66%
same,inhibition,[2],1.83%
same,inhibition,[3],0.76%
same,inhibition,[4],1.15%
same,inhibition,[5],1.57%
same,inhibition,[6],1.51%
same,inhibition,[7],2.38%
same,inhibition,[8],-2.05%
same,inhibition,[9],0.83%
same,inhibition,[10],-7.52%
same,inhibition,[11],0.96%
same,inhibition,[12],1.01%
same,inhibition,[13],0.52%
same,inhibition,[14],2.49%
same,inhibition,[15],-0.65%
same,inhibition,[16],2.76%
same,inhibition,[17],0.7%
same,inhibition,[18],5.41%
same,inhibition,[19],2.74%
same,inhibition,[20],2.7%
same,inhibition,[21],3.92%
same,inhibition,[22],1.8%
same,inhibition,[23],1.69%
same,inhibition,[24],0.7%
same,inhibition,[25],2.8%
same,inhibition,[26],-0.06%
same,inhibition,[27],0.33%
same,inhibition,[28],0.72%
same,inhibition,[29],3.06%
same,inhibition,[30],2.88%
same,inhibition,[31],5.84%
same,inhibition,[32],1.28%
same,inhibition,[33],3.8%
same,inhibition,[34],0.64%
same,inhibition,[35],-0.84%
same,inhibition,[36],1.05%
same,inhibition,[37],0.33%
same,inhibition,[38],1.91%
same,inhibition,[39],4.8%
same,inhibition,[40],3%
same,inhibition,[41],4.22%
same,inhibition,[42],2.02%
same,inhibition,[43],3.35%
same,inhibition,[44],3.13%
same,inhibition,[45],4.05%
same,inhibition,[46],3.07%
same,inhibition,[47],5.39%
same,inhibition,[48],1.78%
same,inhibition,[49],0.62%
same,inhibition,[50],0.86%
same,inhibition,[51],4.25%
same,inhibition,[52],1.43%
same,inhibition,[53],3.24%
same,inhibition,[54],2.03%
same,inhibition,[55],4.8%

# From ChEMBL document CHEMBL1961873, “Compounds: GSK PKIS; Assays: Nanosyn kinase panel” (2012)
